# Source: PubChem BioAssay (NCI)
# About 83,000 compounds went through this panel and 20% of them were active in at least one assay; those are over-represented in the sample as a whole.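 Single-dose data. Exposure time 48 hours. Values below 10 considered active.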 Unmarked numbers belong to inactive results. Active and inactive are the calls of the source.
# Tested on: HL-60(TB) leukemia
# Test: NCI-60 one-dose screen, 48 h (100 = growth as untreated, 0 = no growth, -100 = all killed)
# Details: 10 µM unless noted
row,Structure (SMILES),growth
1,O=c1oc2ccccc2c(Cl)c1Cl,41.4%
2,CN(C)CCOc1ccc(/C(=C(/CCCCCCCCCC[P+](c2ccccc2)(c2ccccc2)c2ccccc2)c2ccccc2)c2ccccc2)cc1,-62.1% (active)
3,Clc1ccc2c(NCCCNc3nccc(Nc4ccc(Br)cc4)n3)ccnc2c1,-69.2% (active)
4,COc1ccc(/C=C/C(=O)CCC(=O)O)cc1OC,96.7%
5,COC(=O)[C@@H](C)CNS(=O)(=O)N(c1cc(C(F)(F)F)cc(C(F)(F)F)c1)C1CCN(Cc2ccc(F)cc2)CC1,31.3%
6,COc1ccc(/C=C(/C(=O)N2CCNCC2)c2cc(OC)c(OC)c(OC)c2)cc1O,-37.7% (active)
7,CC1=C2[C@@H](CC1)[C@]1(C)O[C@@](C3CCNCC3)(C[C@H]1OC(=O)CO)[C@H]2OC(=O)/C=C/c1ccccc1,97.1%
8,CC(=O)O[C@@H]1/C=C/C(=O)N[C@@H](C)CCC/C=C/[C@@H]2CCC[C@H]21,99.8%
9,CCn1c2ccc(O)cc2c2c(C)c3c[n+](C(C)C)ccc3c(C)c21,70.3%
10,O=C(Oc1c(Cl)c(Cl)c(Cl)c(Cl)c1Cl)C1CCCN1C(=O)OCc1ccccc1 (centres undefined),-12.5% (active)
11,Nc1ccc(-c2cc3c(NCc4ccccc4)ncnc3s2)cc1,85.5%
12,C/C(Cc1ccc(Cl)cc1)=C(\c1ccc(O)cc1)c1ccc(Cl)cc1,95.7%
13,Cc1ccccc1NC(=O)N/C(N)=N/c1nc2ccccc2s1,-23.2% (active)
14,O=C1CCc2c(sc3[nH]c(=S)n(-c4cc(C(F)(F)F)cc(C(F)(F)F)c4)c(=O)c23)C1,-14.2% (active)
15,Nc1ncnc2c1N=C(c1ccc(F)cc1)CC(c1cccc(Nc3ccnc4cc(Cl)ccc34)c1)N2 (centres undefined),83.6%
16,CCCCc1ccc2nc(NC(=O)OC)[nH]c2c1,-65.6% (active)
17,CNC(=O)c1c(NC(=O)c2ccc(C(C)C)cc2)sc2c1CCC(=O)C2,-13.9% (active)
18,COc1ccc2c(c1)N(CCO)C1=C(C(=O)OC1)C2c1cc(OC)c(OC)c(OC)c1 (centres undefined),-16.7% (active)
19,Nc1ncnc(Nc2ccccc2)n1,107%
20,COc1ccc(C(C(=O)O)c2ccc(OC)cc2)cc1,97.9%

row,Structure (SMILES),growth
1,COc1ccc(-c2noc(C(=O)O)c2-c2cc(OC)c(OC)c(OC)c2)cc1,-38.5% (active)
2,CCCCCc1nc2c(c3c1CCCC3)CCCC2,-15.2% (active)
3,C=CCCCCOc1ccccc1-c1cnc(OCCCCC=C)n1C,66.5%
4,CC(=O)NCCN,103%
5,O=C1C(=O)c2c(nc3ccc(Cl)cn23)-c2ccccc21,-79.7% (active)
6,COc1ccc(-c2cc(-c3cccs3)n(N=O)c(=O)c2C#N)cc1,94.7%
7,CN1CCN(c2nc(Nc3ccc(O)cc3)nc3ccccc23)CC1,61.4%
8,O=C(NC1CCN(Cc2ccccc2)CC1)c1cc(-c2ccncc2)nc2ccc(Cl)cc12,15.2%
9,CCOC(=O)Cn1c(=O)c2c3ccccc3n(C)c2n2nnc(-c3ccccc3)c12,68.5%
10,CCOC(=O)c1sc2nc(-c3cc4ccccc4o3)cc(-c3ccc(Cl)cc3)c2c1N,108%
11,N#CC1=C(N)Oc2c(ccc3cccnc23)C1c1ccccc1 (centres undefined),13.3%
12,CCOC(=O)C1=C(C)NC(=O)NC1c1cc(=O)oc2ccc(C)cc12 (centres undefined),97.6%
13,COC(=O)c1ccc2c(c1)nc(-c1ccc(Cl)cc1)n2-c1cc(C(C)(C)C)[nH]n1,14.9%
14,Cc1cc(N2CCCC2)nc(NC2CCCC(Nc3ccnc4cc(Cl)ccc34)C2)n1 (centres undefined),-68.5% (active)
15,COc1cc(-c2cc(-c3nc4ccc(Cl)cc4[nH]3)[nH]n2)cc(OC)c1OC,38.4%
16,O=C(O)c1ccc(NC(=O)c2cccc(Nc3ccnc(C(F)(F)F)c3)c2)cc1,94.1%
17,COc1cccc2c(=O)c3c(sc12)c(NCCCNCCO)nc1ccccc13,59.8%
18,COc1cc(C(=O)N2CCN(c3ccccc3OC)CC2)c(NC(=O)c2cnccn2)cc1OCc1ccccc1,47.5%
19,COc1cccc(-c2nc3occn3c2-c2ccnc(NCCNS(=O)(=O)c3ccc(C(F)(F)F)cc3)n2)c1,116%
